Assay outcomes as filed in PubChem BioAssay.
HCV inh – inhibitors of hepatitis C virus infection | Huh7.5.1 HCVcc-Cre infection, luciferase reporter, 44 h | hit rate 3.4% among 340,000 | AID 651820 | Potency, µM (top dose mostly 41.8 µM), actives largely listed as inhibitors
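Cells seeded at 1,000/well and cultured 4 h, then compounds added followed by HCVcc-Cre virus (~0.5 moi). After 44 h further culture, luciferase substrate was added, plates held 15 min at room temperature, and luminescence read for 15 sec.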
Pf growth 96h – P. falciparum growth inhibition at 96 hours. P. falciparum luciferase reporter growth, 96 h. hit rate 6.9% among 320,000. AID 504834. Potency, µM (doses to about 28.7 µM), actives largely listed as inhibitors
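Infected RBCs, 2% Hct / 0.05% parasitemia final; luciferase-reporter P. falciparum; cpd 96 h, 37 C, 5% CO2; luciferase detection reagent; luminescence.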
HCMV inh – inhibitors of human cytomegalovirus. hit rate 4.5% among 410,000. AID 1259415. HFF cells, HCMV-luciferase reporter, 72 h; active compounds read low. activity change, negative = inhibition, % at 57.5 µM; in the data active = activity change below about -60%; inconclusive = no clear call, values can overlap the other calls; inactive = above about -39%
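Compounds were evaluated in HFFs infected with an HCMV luciferase reporter virus (MOI 1 PFU/cell). Luciferase in lysates collected 72 h post infection served as the replication measure.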
Pf growth 48h – P. falciparum growth inhibition at 48 hours (one generation); Potency, µM (highest dose often 28.7 µM), actives largely listed as inhibitors; hit rate 5.9% among 310,000; P. falciparum luciferase growth in erythrocytes, 48 h
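Read-out is firefly luciferase luminescence from an integrated reporter in P. falciparum, so falling signal marks reduced parasite growth. Infected erythrocytes were at 2% hematocrit and 0.1% parasitemia (final) in Albumax-supplemented RPMI 1640.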
Shiga inhibitor – blocks Shiga toxin action in Vero cells; inhibition, % at 38.7 µM; hit rate 9.2% among 290,000; Vero cells, Shiga toxin protein synthesis inhibition reporter; in the data active = inhibition mostly above about 28%, no sharp cut-off; inactive = mostly below about 43%
Cycloheximide cs – counter-screen hit for Shiga toxin inhibitors, cycloheximide; cell reporter, cycloheximide protein synthesis inhibition counterscreen; max response, %; hit rate 12% among 300,000; AID 2314; in the data active = max response mostly above about 13%, no sharp cut-off; inactive = mostly below about 14%; note: read at 38.3 µM for the half of the compounds with a filed dose
Hits are given with their value. In the library only some 21% were active in any assay of this set; here they are far more common. Unless noted, calls come from the whole dose curve; as a rule, active = well fitted inhibition curve with a large enough effect; inconclusive = small, poorly fitted or top-dose-only effect, or another doubt; inactive = no such curve, though single readings can be large or run the other way.

For COc1ccc(C(O)Cc2nccn2C)cc1 (stereo unspecified) the results were HCV inh inactive and HCMV inh inactive.
Screening O=C(NCc1cccs1)c1cc(-c2ccc(O)cc2)on1 returned HCV inh inactive, Pf growth 96h inactive, HCMV inh inactive, Pf growth 48h inactive, Shiga inhibitor 85.6 and Cycloheximide cs 42.6.
`CC1CCCC(NC(=O)COC(=O)c2cc(S(=O)(=O)N3CCCCC3)ccc2N2CCOCC2)C1C` (stereo unspecified) gave HCV inh inactive, Pf growth 96h 5.22µM, HCMV inh inactive, Shiga inhibitor inactive and Cycloheximide cs inactive.
`Cc1cc(C(=O)NC2CCCN(Cc3ccc(Cl)cc3)C2)n(C)n1` (stereo unspecified) gave HCV inh inconclusive, Pf growth 96h inactive, Pf growth 48h inactive, Shiga inhibitor inactive and Cycloheximide cs inactive.
Screening COC(=O)c1ccc(C(=O)OC)c(NC(=O)C2CCCO2)c1 (stereo unspecified) returned HCV inh inactive, Pf growth 96h inactive, HCMV inh inactive, Pf growth 48h inconclusive, Shiga inhibitor inactive and Cycloheximide cs inactive.
CCOC(=O)c1c(C)oc2nc(C)nc(NCC3CCN(Cc4cccc(Cl)c4)CC3)c12 was read as HCMV inh inactive.
For Cc1ccc(-c2nc(N3CCOCC3)s[n+]2-c2ccccc2)cc1 the results were HCV inh inactive, Pf growth 96h inactive, HCMV inh inactive, Pf growth 48h inactive, Shiga inhibitor 85.1 and Cycloheximide cs 61.6.
Screening CC(CN1CCN(C)CC1)OC(=O)c1ccc(F)cc1 (stereo unspecified) returned HCV inh inactive, Pf growth 96h inactive, HCMV inh -71, Pf growth 48h inactive, Shiga inhibitor inactive and Cycloheximide cs inactive.
CC1Cc2nc(SCC(=O)NCc3ccco3)n(Cc3ccccc3)c(=O)c2S1 (stereo unspecified) was read as HCV inh inconclusive, Pf growth 96h inconclusive, HCMV inh inactive, Pf growth 48h inconclusive, Shiga inhibitor 36 and Cycloheximide cs inactive.
COc1ccc(/C(O)=C2/C(=O)C(=O)N(Cc3cccnc3)C2c2ccccn2)cc1 (stereo unspecified) was read as HCV inh inconclusive, Pf growth 96h inactive, HCMV inh inactive, Pf growth 48h inactive, Shiga inhibitor 61 and Cycloheximide cs 24.
Screening CCNC(=O)Nc1nc2ccccc2s1 returned HCV inh inactive, Pf growth 96h inactive, HCMV inh inactive, Pf growth 48h inactive, Shiga inhibitor 60 and Cycloheximide cs 44.
CC(C)Cn1cc(NC(=O)Nc2cccc(C(F)(F)F)c2)c2ccccc2c1=O was read as HCMV inh inactive.
Screening CNC(=O)c1cc(C(=O)c2ccc(C(F)(F)F)cc2F)c[nH]1 returned HCV inh inactive, Pf growth 96h inactive, HCMV inh inactive, Pf growth 48h inactive, Shiga inhibitor inactive and Cycloheximide cs 19.
Screening CCOC(=O)/C(C#N)=C/C=C1/C=CC=CN1C returned HCV inh inactive, Pf growth 96h inactive, HCMV inh inactive, Pf growth 48h inactive, Shiga inhibitor inactive and Cycloheximide cs 27.
Screening Cn1c(SCC(=O)N2c3ccccc3Sc3ccc(Cl)cc32)nnc1-c1ccco1 returned HCV inh inconclusive, Pf growth 96h 1.47µM, HCMV inh inactive, Pf growth 48h 9.28µM, Shiga inhibitor inactive and Cycloheximide cs inactive.
`COc1cc2nc(C(C)(C)C)oc(=O)c2cc1OC` gave HCV inh inactive, Pf growth 96h inactive, HCMV inh inactive, Pf growth 48h inactive, Shiga inhibitor inactive and Cycloheximide cs inactive.
Cc1ccc(NC(=O)CCN2C(=O)c3ccccc3C2=O)cc1 was read as HCV inh inactive, Pf growth 96h 12µM, HCMV inh inactive, Pf growth 48h inactive, Shiga inhibitor inactive and Cycloheximide cs inactive.
Screening O=c1c2ccccc2nc(/C=C/c2ccc(Cl)cc2)n1CCO returned HCV inh inconclusive, Pf growth 96h inconclusive, HCMV inh inconclusive, Pf growth 48h inactive, Shiga inhibitor inactive and Cycloheximide cs inactive.
CCn1c(CNC(=O)c2ccc(Cl)cc2)nnc1SCC(=O)NC1=NCCS1 was read as HCV inh inactive, Pf growth 96h 8.3µM, HCMV inh inactive, Pf growth 48h inactive, Shiga inhibitor inactive and Cycloheximide cs inactive.
`Cc1cccc2nc(CSc3ccccc3N)cn12` gave HCV inh inactive and HCMV inh inactive.
Screening COc1ccc(C(=O)NC2CCc3ccccc32)cc1OC1CCN(C(C)=O)CC1 (stereo unspecified) returned HCV inh inactive, Pf growth 96h 13µM, HCMV inh inactive, Pf growth 48h inconclusive, Shiga inhibitor inactive and Cycloheximide cs inactive.
For COC(=O)C1=NN(C(=O)c2cccc(Cl)c2)C(O)(C(C)(C)C)C1 (stereo unspecified) the results were HCV inh inactive, Pf growth 96h inactive, HCMV inh inactive, Pf growth 48h inactive, Shiga inhibitor 92 and Cycloheximide cs 51.
O=C(Nc1cnn(Cc2ccc(Cl)cc2)c1)c1cccs1 was read as HCV inh inactive, Pf growth 96h 6.6µM, HCMV inh inactive, Pf growth 48h 4.7µM, Shiga inhibitor inactive and Cycloheximide cs inactive.
`CN(C)C(=O)COC(=O)c1cccnc1Nc1ccccc1F` gave HCV inh inactive, Pf growth 96h inactive, HCMV inh inactive, Pf growth 48h inactive, Shiga inhibitor inactive and Cycloheximide cs inactive.
For Cc1ccc(CN2CCN(Cc3ccco3)CC2)cc1 the results were HCV inh inactive, Pf growth 96h inconclusive, HCMV inh inactive, Pf growth 48h inactive, Shiga inhibitor inactive and Cycloheximide cs inactive.
For O=[N+]([O-])c1ccc(-c2ncc(-c3ccc(Br)cc3)o2)cc1 the results were HCV inh inactive, Pf growth 96h inactive, HCMV inh inactive, Pf growth 48h inactive, Shiga inhibitor inactive and Cycloheximide cs inactive.
`CCOc1ccc(NC(=O)CNC(=O)c2nn(-c3ccc(OC)c(OC)c3)c(=O)c3ccccc23)cc1` gave HCV inh inactive, Pf growth 96h inconclusive, HCMV inh inactive, Pf growth 48h inactive, Shiga inhibitor inactive and Cycloheximide cs inactive.
Screening O=S1(=O)CCN(C2CCCCCC2)CC1 returned HCMV inh inactive.
For O=C(NN1C(=O)C2C(C1=O)C1C=CC2C12CC2)c1cccc(Cl)c1 (stereo unspecified) the results were HCV inh inactive, Pf growth 96h inconclusive, HCMV inh inactive, Pf growth 48h inactive, Shiga inhibitor inactive and Cycloheximide cs inactive.
`O=C1C(=Cc2ccco2)C(=O)c2ccccc21` gave HCV inh inactive, Pf growth 96h 17µM, HCMV inh inactive, Pf growth 48h inactive, Shiga inhibitor inactive and Cycloheximide cs 37.
